The target in test [1] is T1, ETS1 (UniProt P14921).
T1 sequence: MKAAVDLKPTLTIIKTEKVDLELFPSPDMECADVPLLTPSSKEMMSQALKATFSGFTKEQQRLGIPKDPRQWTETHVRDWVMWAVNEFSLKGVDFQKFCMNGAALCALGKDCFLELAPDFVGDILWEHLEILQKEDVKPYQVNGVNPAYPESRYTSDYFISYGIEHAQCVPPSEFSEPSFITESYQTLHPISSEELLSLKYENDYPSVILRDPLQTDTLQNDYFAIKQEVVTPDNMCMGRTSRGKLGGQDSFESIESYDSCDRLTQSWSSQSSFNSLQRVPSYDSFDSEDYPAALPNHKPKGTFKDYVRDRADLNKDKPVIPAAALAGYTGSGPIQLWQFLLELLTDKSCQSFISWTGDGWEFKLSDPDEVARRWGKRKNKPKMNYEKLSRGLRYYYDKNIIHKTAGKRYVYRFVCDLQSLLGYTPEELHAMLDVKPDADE
The test can be described thus: ETS1 binding intensity (PBM fluorescence), ETS1 alone (arbitrary fluorescence units); higher = stronger binding. As to conditions: ETS1 concentration 1 nM; RUNX1 concentration 0 nM.

In test [2] the target is T1, ETS1. The test can be described thus: ETS1 binding intensity (PBM fluorescence) in presence of RUNX1, normalised to ETS1-only experiment (arbitrary fluorescence units); higher = stronger binding. Conditions: ETS1 concentration 1 nM; RUNX1 concentration 25 nM.
Test [3] has as its target T1, ETS1. In words: TF binding intensity (PBM fluorescence), negative control probe (arbitrary fluorescence units); higher = stronger binding. As for the experimental part: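 gcPBM negative-control 36-bp genomic probes lacking TF binding sites. Each was incubated with recombinant human ETS1 or RUNX1 alone and detected by antibody fluorescence. Values are medians over replicate spots (4 spots for the ETS1-RUNX1 arrays, 3 for the ETS1-ETS1 array). The probes sit in constant array flanks that are not printed.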

The text below walks through data of the supplement of paper PMC10681739.

On to TGCACTCCACTTCCCCTCGCCCGCAGTGAGCAGTCA, for which the values for the ETS1 binding intensity with ETS1 [1] and in the test with ETS1 [2] were 426 and 450, respectively.

As for GACGCTCTCTTCCTGTCTTTGTGGCTCCAGAAAGGC, the figures for the ETS1 binding intensity with ETS1 [1] and with ETS1 [2] were 830 and 630, respectively. On to GAGCAGCGGGAGGAAGCTGCGGCGCGCAGAGCAGAG, for which the figures for the ETS1 binding intensity with ETS1 [1] and with ETS1 [2] were 534 and 486, respectively. In the case of GGGCTTCAGCGGATGAACAAGGTTACCACGGGGAGT, the ETS1 binding intensity was 459 with ETS1 [1] and 504 with ETS1 [2]. Take AGTGTAAACACGGAAGTGGCCGCAGGGGTGGGGGAT: the results for the ETS1 binding intensity with ETS1 [1] and with ETS1 [2] were 1820 and 2690, respectively. As to GTGTTCAGACGGAAGCGTTATTCAGTGGTCAGAGCA, the ETS1 binding intensity came to 741 in the test with ETS1 [1] and 1070 with ETS1 [2]. Consider CTTCGCCGCTTCCAGGAAGGGCCACAACGGCCGTCG, for which the ETS1 binding intensity with ETS1 [1] was determined as 563; in the test with ETS1 [2], 483. The matching figures for GGGGGAATGTAGGAAGTATCATCGCCCACAAGAAAG: 644 and 807. TGGCTGGGCAGGAAGGCCTGTGGCTTACGGTTCCTG: the ETS1 binding intensity with ETS1 [1] came out at 551; with ETS1 [2] it was 651. On to TACTTAGAGGAAATGTGGCCTGTGGTCTTGTCTCAC, for which the results for the ETS1 binding intensity with ETS1 [1] and in the test with ETS1 [2] were 617 and 977, respectively. For CCCTTTTCCTTCCGGCCTGTGCGGCTTATAAGATCT, the values for the ETS1 binding intensity with ETS1 [1] and in the test with ETS1 [2] were 736 and 1090, respectively.

In the test with ETS1 [3], “CTTAGTTCAGTGTAAGGGGCCTGGTTGTTGGATTTT (protein concentration 10 nM)” came in with a TF binding intensity of 119. As for “ACATCTCATGGTTTTAAAGTAAATGAATTAAAAGTC (protein concentration 10 nM)”, the TF binding intensity with ETS1 [3] amounted to 116. “CATTAGTAAACCCTTACCACACCCAAACAACAAAAG (protein concentration 1 nM)” gave a TF binding intensity with ETS1 [3] of 541.

“TAATCCCAGCACTTTGGGAATCCAAGGCAGTCAAAT (protein concentration 10 nM)”: the TF binding intensity with ETS1 [3] amounted to 94.8.
